Measurements: PubChem BioAssay AID1117361 (Southern Research Institute, 2015)
In all, about 3,600 compounds went through this assay and about 900 (25%) were called active. No rule for the calls is given here. The list is a sample of the results. Entries with a potency or affinity are not part of this list.

target: Protein Tat (Human immunodeficiency virus type 1 group M subtype B (isolate HXB2)) (UniProt P04608); test: inhibitors of Tat binding to TAR RNA, dose response, counter-screen for Vif-APOBEC3G degradation inhibitor project, biochemical, fluorescence polarization, FAM-labeled TAR RNA (AID 1117361); details: outcome: dose series up to 100 µM unless noted; series mostly up to 100 µM; inhibition: at the top concentration

Row | Compound | inhibition | outcome
1 | O=C(c1cc(COc2ccc(F)cc2F)on1)N1CCN(C2CCCC2)C(=O)C1 | 4.34% (inactive) | –
2 | CC(C)CCn1cnc2c([nH]c3cccc(Cl)c32)c1=O | 2.03% (inactive) | –
3 | CCCS(=O)(=O)N1CCC(C(=O)NCCCN(CC)c2cccc(C)c2)CC1 | 2.73% (inactive) | –
4 | CCc1nnc(NC(=O)C(NS(=O)(=O)c2ccc3c(c2)OCCO3)C(C)C)s1 (stereo unspecified) | 2.7% (inactive) | –
5 | Nc1nc(SCc2nc(-c3ccccc3)no2)[nH]c(=O)c1-c1ccccc1 | 0.68% (inactive) | –
6 | Cc1ccc(-c2nnn(CC(=O)N(c3ccc(F)cc3)C(C(=O)NC3CCCC3)c3ccco3)n2)o1 (stereo unspecified) | – | inactive
7 | O=S(=O)(c1ccc(NC(=S)N/N=C/c2ccc(O)c(O)c2)cc1)N1CCOCC1 | – | inactive
8 | O=C(CC(=O)NN=Cc1ccc2c(c1)CCC2)NN=Cc1ccc2c(c1)CCC2 | – | inactive
9 | Cc1[nH]c2ccccc2c1C(=O)CN1CCC(C(N)=O)(N2CCCCC2)CC1 | 13.5% (inactive) | –
10 | C[C@H](NC(=O)c1ccco1)C(=O)Nc1cccc([N+](=O)[O-])c1 | – | inactive
11 | CCNS(=O)(=O)c1ccc(NS(=O)(=O)c2cc(C)ccc2C)cc1 | 7.5% (inactive) | –
12 | N/C(=N\OC(=O)COc1ccc2ccccc2c1)c1ccccn1 | 0.68% (inactive) | –
13 | Cc1ccc(-c2nn3c(C)nnc3s2)cc1NC(=O)CSc1ccc(Cl)cc1 | – | inactive
14 | COc1ccc(C)cc1-n1c(SCC(=O)Nc2cc(C)on2)nc2sc(C)c(C)c2c1=O | – | inactive
15 | CCCCn1c(CCNC(=O)CC)nc2ccccc21 | 2.7% (inactive) | –
16 | CCC(C)(C)NC(=O)C(c1ccc(F)cc1)N(Cc1ccco1)C(=O)c1cnccn1 (stereo unspecified) | – | inactive
17 | CC(OC(=O)c1cccnc1)C(=O)NCc1ccc2c(c1)OCO2 (stereo unspecified) | – | inactive
18 | O=C(COC(=O)c1ccccc1Br)Nc1nnc(-c2ccccc2)o1 | – | inactive
19 | Cc1cc(C)cc(NC2=CC(=O)CC(c3ccco3)C2)c1 (stereo unspecified) | 2.47% (inactive) | –

Row | Compound | inhibition | outcome
20 | O=C(O)CCCC(=O)NCCc1cccc(Cl)c1 | 3.41% (inactive) | –
21 | COc1ccc(CSc2nnnn2C)cc1F | – | inactive
22 | COc1ccc(OC)c(C(=O)CSc2nnnn2C)c1 | – | inactive
23 | CCOC(=O)C1(CCOC)CCN(Cc2cnc(-c3cccc(C)c3)nc2)CC1 | – | inactive
24 | CCOC(=O)c1c(C)[nH]c(C(=O)COC(=O)CSCC(=O)N(CC)CC)c1C | 5.41% (inactive) | –
25 | Cc1ccc(NCc2nnc(SCc3ccc(C#N)cc3)n2Cc2ccco2)c(C)c1 | 11.5% (inactive) | –
26 | Cc1ccc(-c2csc(NC(=O)c3ccc(-c4ccccc4)cc3)n2)o1 | 5.41% (inactive) | –
27 | c1ccc(Nc2ccccn2)cc1 | 0.68% (inactive) | –
28 | CN(Cc1nc(-c2cccnc2)no1)S(=O)(=O)c1ccccc1 | 1.35% (inactive) | –
29 | Cc1cccc2c1c1ccc3c(c1n2C)C(=O)C=CC3=O | 11% (inactive) | –
30 | CCOC(=O)c1csc(N)c1-c1ccc([N+](=O)[O-])cc1 | – | inactive
31 | CCOc1ccc(NC(=O)C2CCCN(S(=O)(=O)c3c(C)nn(C)c3C)C2)cc1 (stereo unspecified) | 1.65% (inactive) | –
32 | COc1ccccc1N1CCN(C(=O)c2oc3cc(C)c(C)cc3c2C)CC1 | – | inactive
33 | CC(C)c1ccc(-c2nc(N3CCCCCC3)nc3n[nH]c(N)c23)cc1 | – | inactive
34 | Cc1ccc(S(=O)(=O)N(CC(=O)NCCC2=CCCCC2)Cc2ccccc2F)cc1 | – | inactive
35 | O=[N+]([O-])c1ccc2c(c1)S(=O)c1ccccc1-2 (stereo unspecified) | – | inactive
36 | COC(=O)CSc1nc2cc(C)cc(C)c2cc1C#N | 4.09% (inactive) | –
37 | COc1cccc(C(=O)Nc2nc3c(s2)CN(C)CC3)c1 | 10.1% (inactive) | –
38 | NC(=S)N=Nc1c(O)n(C2OC(=O)c3ccccc32)c2ccccc12 (stereo unspecified) | 3.41% (inactive) | –

Row | Compound | inhibition | outcome
39 | CCOc1ccccc1C(=O)NCC(=O)OCC(=O)NCCc1ccc(S(N)(=O)=O)cc1 | 10.1% (inactive) | –
40 | COC(=O)c1c(C)[nH]c(C=O)c1-c1ccccc1 | – | inactive
41 | COC(=O)C(O)(CC(=O)c1ccc(OC)cc1)C(F)(F)F (stereo unspecified) | 2.03% (inactive) | –
42 | CCCC(NCC(=O)Nc1ccccc1C(=O)NC1CC1)c1ccccc1 (stereo unspecified) | – | inactive
43 | O=C(C1CCC(CNS(=O)(=O)c2cccc3cccnc23)CC1)N1CCCC1 (stereo unspecified) | – | inactive
44 | COc1ccc(NC(=O)C2CCCN2S(=O)(=O)c2cccc3cccnc23)c(OC)c1 (stereo unspecified) | 0.68% (inactive) | –
45 | O=C(Nc1ccc(-c2noc(-c3cccs3)n2)cc1)c1cccnc1 | 2.05% (inactive) | –
46 | COc1ccc(-c2nc(C(N)=O)c3[nH]c(=O)n(-c4cccc(Cl)c4)c3n2)cc1OC | 2.7% (inactive) | –
47 | O=c1cc(-c2ccc(O)cc2)oc2cc(O)c(C3OC(CO)C(O)C(O)C3O)c(O)c12 (stereo unspecified) | 21.4% (inactive) | –
48 | CSCCC(NC(=O)C1CCC(C)CC1)C(=O)NCc1ccco1 (stereo unspecified) | 6.82% (inactive) | –
49 | Cc1ccc(-n2c(SCC(N)=O)nc3c([nH]c4ccccc43)c2=O)cc1 | 1.35% (inactive) | –
50 | CN1C(=O)c2ccccc2C(C(=O)O)C1c1cccc(F)c1 (stereo unspecified) | 1.36% (inactive) | –
51 | Cc1cc(O)c(C(C)C)cc1N=Cc1ccc([N+](=O)[O-])cc1 | – | inactive
52 | Cc1ccc(-n2ncc3c(=O)[nH]cnc32)c(C)c1 | – | inactive
53 | O=C(NC1CCCCC1)C(c1ccc(Cl)cc1)N(C(=O)c1ccccn1)c1cccnc1 (stereo unspecified) | – | inactive
54 | COc1ccccc1NC(=O)c1cc2ccc(O)cc2o/c1=N\O | – | inactive
55 | CCOC(=O)CSc1nnc(CNC(=O)c2cc(OC)c(OC)c(OC)c2)n1C | – | inactive
56 | COC(=O)CSc1nnc(CNC(=O)Cc2ccccc2)n1-c1ccccc1OC | 1.36% (inactive) | –
